Results published in PubChem BioAssay (Tox21).
Results filed as inconclusive are left out. Entries that show only a call come without a potency. More than one record can exist for a structure, and the calls need not agree. Calls of active or inactive are those of the source. The call rests on the fitted dose curve; in most records, active means well fitted inhibition curve with a large enough effect in the repeat runs; inconclusive means weak or mixed curves, or effect the other way; inactive means no such curve, though single readings can be large or run the other way.

Molecular target: Nuclear receptor ROR-gamma (Homo sapiens) (UniProt P51449)
Test: qHTS assay to identify small molecule antagonists of the retinoid-related orphan receptor gamma (ROR-gamma) signaling pathway (AID 1159521; further: nearly all actives have a fitted effect of over 50% in size)
Conditions: Tet-on RORgamma CHO cells, RORE-luciferase, 16 h; series mostly up to 92.4 µM
From the text: U.S. Tox21 Program National Center for Advancing Translational Sciences [NCATS] NIH Chemical Genomics Center [NCGC] U.S. Environmental Protection Agency [EPA] National Institutes of Environmental Health Sciences [NIEHS] National Toxicology Program [NTP] U.S. Food and Drug Administration [FDA] Tox21 Assay Overview: Nuclear steroid hormone receptors are involved in many biological processes including inflammatory responses, cell proliferation, and apoptosis. Environmental factors or compounds disrupting these nuclear receptor pathways and gene expression may promote susceptibility to immunotoxicants and autoimmune diseases. One important group of these expression factors are the retinoid-related orphan receptors. To assess compounds that may interfere with the retinoid-related orphan receptor gamma (ROR-gamma) transcription factor, a cell-based luciferase assay was used. The CHO cell-based assay utilizes a TET-inducible ROR expression factor and ROR response element-LUC reporter gene. Reporter gene activity was induced using Doxycycline Hyclate and measured after 16 hr incubation. Tet-on ROR gamma CHO cells were used to screen against the Tox21 10K compound library for ROR gamma antagonists by quantification of decreased reporter gene activity in terms of decreased luminescence.
Tox21 Assay Protocol Summary: Tet-on ROR gamma CHO cells were dispensed at 1,000 cells in 4 uL of culture medium per well into white wall/solid bottom 1536-well plates using a Multidrop Combi (Thermo Scientific, Waltham, MA) dispenser. Following incubation at 37 C and 5% CO2 for 4 hr, 23 nL of compounds dissolved in DMSO, positive controls or DMSO only were transferred by a Pintool station (Kalypsys, San Diego, CA) and after 2 hr incubation at 37 C, one ul of 1 uM (final concentration) of Doxycycline Hyclate was added to all the wells by using a Flying Reagent Dispenser (FRD) (Aurora Discovery, San Diego, CA). After 16 hr incubation at 37 C and 5% CO2, 5 uL of ONE-Glo reagent (Promega Corporation, Madison, WI) was added to each assay plate using FRD. After 30 min incubation at room temperature, luminescence was quantified on a ViewLux plate reader (Perkin Elmer, Waltham, MA).
Potency means the concentration at half of the fitted maximal effect.

Row | Structure (SMILES) | Potency
1 | c1ccc2cc3ccccc3cc2c1 | inactive
2 | Brc1nc2ccccc2s1 | inactive
3 | O=C(O)COCCN1CCN(C(c2ccccc2)c2ccc(Cl)cc2)CC1 (stereo not given) | inactive
4 | IC(I)I | inactive
5 | CC(=O)O[C@]1(C(C)=O)CC[C@H]2[C@@H]3C=C(C)C4=CC(=O)CC[C@]4(C)[C@H]3CC[C@@]21C | 21.7 µM (active)
6 | Nc1ccc(O)c(N)c1 | inactive
7 | NC[C@H](O)c1ccc(O)c(O)c1 | inactive
8 | C=C[C@@]1(C)CC(=O)[C@]2(O)[C@@]3(C)[C@@H](O)CCC(C)(C)[C@@H]3[C@H](O)[C@H](OC(C)=O)[C@@]2(C)O1 | 54.5 µM (active)
9 | C=C1C[C@H]2[C@@H]3C=C(C)C4=CC(=O)CC[C@]4(C)[C@H]3CC[C@]2(C)[C@@]1(OC(C)=O)C(C)=O | inactive
10 | OC[C@H]1O[C@@H]2O[C@H]3[C@H](O)[C@@H](O)[C@@H](O[C@H]4[C@H](O)[C@@H](O)[C@@H](O[C@H]5[C@H](O)[C@@H](O)[C@@H](O[C@H]6[C@H](O)[C@@H](O)[C@@H](O[C@H]7[C@H](O)[C@@H](O)[C@@H](O[C@H]1[C@H](O)[C@H]2O)O[C@@H]7CO)O[C@@H]6CO)O[C@@H]5CO)O[C@@H]4CO)O[C@@H]3CO | inactive
11 | O=S1(=O)CCCO1 | inactive
12 | CN(C)CCCN1c2ccccc2Sc2ccc(Cl)cc21 | 34.4 µM (active)
13 | C=CCCCCCCCCCC | inactive
14 | C[C@]12C=CC(=O)C=C1CC[C@H]1[C@@H]3C[C@@H](O)[C@](O)(C(=O)CO)[C@@]3(C)C[C@H](O)[C@@]12F | inactive
15 | [O-]/[N+](=N\O)c1ccccc1 | inactive
16 | COc1ccc(C(=O)c2ccccc2O)c(O)c1 | inactive
17 | Clc1ccc(Sc2cc(Cl)c(Cl)cc2Cl)cc1 | inactive
18 | CC1=CC(C)(C)Nc2ccccc21 | inactive
19 | COC(=O)C(C)Oc1ccc(Oc2ncc(C(F)(F)F)cc2Cl)cc1 (stereo not given) | inactive
20 | CCCCCCOCCOCCO | inactive

Row | Structure (SMILES) | Potency
21 | C[C@]12CC[C@@H]3c4ccc(O)cc4CC[C@H]3[C@@H]1CC[C@H]2O | 17.5 µM (active)
22 | O=C(O)c1cc(=O)[nH]c(=O)[nH]1 | inactive
23 | c1ccc2ncccc2c1 | inactive
24 | CCCCCCCCCCCCO | inactive
25 | CCc1cccc2c3c([nH]c12)C(CC)(CC(=O)O)OCC3 (stereo not given) | inactive
26 | COc1cc([C@H]2Oc3cc([C@H]4Oc5cc(O)cc(O)c5C(=O)[C@@H]4O)ccc3O[C@@H]2CO)ccc1O | inactive
27 | CC(C)(Oc1ccc(Cl)cc1)C(=O)O | inactive
28 | CC(=O)Nc1ccc2c(c1)Cc1cc(NC(C)=O)ccc1-2 | inactive
29 | c1ccc2c(c1)ccc1ncccc12 | inactive
30 | CC1(C)OC(=O)NC1=O | inactive
31 | Cc1ccc(C)c(O)c1 | inactive
32 | C=CN1CCCC1=O | inactive
33 | O=C(O)CCCCCCCCCCCC(=O)O | 53.6 µM (active) and inactive
34 | O=C(O)CCCC(=O)O | inactive
35 | Cc1ccc([N+](=O)[O-])c(C)c1 | 2.43 µM (active) and inactive
36 | NCCOCCO | inactive
37 | C1COCCN1 | inactive
38 | CC/C=C\C/C=C\C/C=C\CCCCCCCC(=O)O | inactive
39 | C=CC(=O)OCCCC | inactive
40 | OC[C@@H](O)[C@@H](O[C@@H]1O[C@H](CO)[C@H](O)[C@H](O)[C@H]1O)[C@H](O)[C@@H](O)CO | inactive
